Reference: PubChem BioAssay AID588856 (National Center for Advancing Translational Sciences (NCATS), 2011)
Hit rate of the full screen: of about 410,000 compounds, about 3,100 (0.76%) were called active. The call rests on the fitted dose curve; in most records, active means well fitted cell-killing curve with a large enough effect; inactive means no such curve, though single readings can be large or run the other way. Shown is part of a subset that was picked to be rich in actives. Entries that show only a call come without a potency.
Potency means the concentration at half of the fitted maximal effect.

Experiment: qHTS for Inhibitors of TGF-b: Cytotox Counterscreen
Conditions: HepG2 CAGA-GFP viability, ATP luminescence, 18 h; series mostly up to 46.1 µM
Method in brief: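 CellTiter-Glo luminescence gave cytotoxicity after 18 hours at 37 degrees C. The cells were HepG2 CAGA-GFP in 1% FBS DMEM, stimulated with 500 pg/mL TGF-beta after compound addition. %Activity was normalised to no-cell wells (complete cell-killing) and DMSO (no toxicity), and curves were fitted and classified.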
With `CC(C)(C)CN1C(=O)C(=O)NC[C@H]1Cc1cccc2ccccc12` the Potency was “inactive”. In the case of `COc1ccc(Cc2nc3ccc(C(=O)NCc4ccc(OC)cc4OC)cc3o2)cc1`, the Potency is reported as “inactive”. In the case of `Cc1ccccc1CN1CCC(CNC(=O)c2cc3ccc4cccnc4c3[nH]2)CC1`, the Potency is reported as 12.6 µM (active). With `Cc1ccc2c(c1)N(C(=O)CCC(=O)NCc1ccccc1F)CC(C)O2` (configuration not stated) the Potency was “inactive”. For `CCCOc1cccc(C(=O)Nc2cccc(NC(=O)c3ccc(C(C)(C)C)cc3)c2)c1`, the Potency was “inactive”. With `CCOC(=O)Nc1ccc(S(=O)(=O)N(C)C(C)C)cc1` the Potency was “inactive”. For `COc1ccc(CNC(=O)C2=Cc3cccc(OC)c3OC2)cc1OC`, the Potency was “inactive”. For `Nc1c(C(=O)O)cnn1-c1ccccc1`, the Potency was 11.2 µM (active). In the case of `COc1ccc(CNC(=O)c2ccc3c(O)c(S(=O)(=O)c4ccccc4)c(=O)[nH]c3c2)cc1`, the Potency is reported as “inactive”. With `O=C(/C=C/Sc1ncn[nH]1)c1ccc(Cl)cc1` the Potency was 12.6 µM (active). For `Cc1ccc(CCNC(=O)Cn2c(-c3cccs3)cc3cc(F)ccc32)cc1`, the Potency was “inactive”. For `O=C(Nc1ccccc1Cl)N1CCC(CN2CCCC2)CC1`, the Potency was “inactive”. For `CC(C)c1ccc2oc(-c3cc(NC(=O)c4cccs4)ccc3Cl)nc2c1`, the Potency was “inactive”. For `Cc1cccc2c1N(CCOc1ccccc1)C(=O)C2=O`, the Potency was “inactive”. For `Cc1cccc(OCC(O)CN2CCN(CCN3C(=O)c4cccc5cccc(c45)C3=O)CC2)c1C` (configuration not stated), the Potency was 12.6 µM (active). For `CCCC[C@@H]1CN=C(N)N1CCc1cc(C(F)(F)F)cc(C(F)(F)F)c1`, the Potency was 15.8 µM (active). With `COC(=O)Nc1ncc(CN2C(=O)c3ccccc3C2=O)s1` the Potency was “inactive”. With `COc1ccc(-c2cn3nc(N4CCC(C(=O)Nc5cccc(C)c5C)CC4)sc3n2)cc1` the Potency was “inactive”. With `COc1ccccc1CNC(=O)CCn1c(=O)c2ccccc2n(CC(=O)Nc2cccc(Cl)c2)c1=O` the Potency was “inactive”. For `CCCn1c(NCc2ccc(N(CC)CC)cc2)nc2ccccc21`, the Potency was “inactive”. For `CCCCN1C(N)=NC[C@@H]1CC1CCCCC1`, the Potency was “inactive”. With `CC(C)Nc1nc(NCCOc2ccccc2Cl)c2sccc2n1` the Potency was “inactive”. For `COc1ccc(CN2C(CC(=O)Nc3cccnc3)c3ccc(C(F)(F)F)cc3S2(=O)=O)cc1` (configuration not stated), the Potency was “inactive”. In the case of `Cc1cccc(N2CCN(C(=O)c3ccc(Nc4nc5ccccc5n5nnnc45)cc3)CC2)c1C`, the Potency is reported as “inactive”. For `CCN1CCCC1CNC(=O)c1ccc2c(c1)NC(=O)/C(=C\c1ccccc1F)S2` (configuration not stated), the Potency was 15.8 µM (active). With `Cc1ccc(C)c(OCC(=O)Nc2sc3c(c2C#N)CCCC3)c1C` the Potency was “inactive”. In the case of `CCOc1cc(C2c3c(-c4ccc(Br)cc4)n[nH]c3C(=O)N2c2ccc(Cl)cc2)ccc1O` (configuration not stated), the Potency is reported as 10 µM (active). In the case of `COc1ccc(-c2nc3ccc(C(=O)NCc4ccc(C)cc4)cc3nc2-c2ccc(OC)cc2)cc1`, the Potency is reported as “inactive”. With `CC(C)(C)c1cc(C(=O)NN)n(Cc2ccc(Cl)cc2Cl)n1` the Potency was 12.6 µM (active). With `CN(C)C1=C2C=CC=CC2/C(=C2/C=Cc3ccccc32)C=C1` (configuration not stated) the Potency was “inactive”. In the case of `Cc1ccccc1-c1nc2cc(NC(=O)c3cccc(OCCC(C)C)c3)ccc2o1`, the Potency is reported as “inactive”. With `Cc1c(Cl)cccc1NC(=O)Cn1cc(C(=O)c2cccs2)c2ccccc21` the Potency was “inactive”. In the case of `CCOC(=O)c1c(NC(=O)C2CCN(S(=O)(=O)c3ccc(Cl)cc3)CC2)sc2c1CCCC2`, the Potency is reported as “inactive”. For `COc1ccc(CNC(=O)C(Cc2ccccc2)n2cccc2)cc1` (configuration not stated), the Potency was “inactive”. With `Cc1ccc2c(=O)c(C(=O)c3ccc(Cl)cc3)cn(CC(=O)NC3CCCCC3)c2n1` the Potency was “inactive”. For `O=C(NCCc1ccc(Cl)cc1)c1ccc2c(c1)N(Cc1ccc(F)cc1)C(=O)CS2`, the Potency was “inactive”. In the case of `C=C1CCN(C(CC(C)C)C(=O)NCc2cc(OC)c(OC)c(OC)c2)S(=O)(=O)c2ccccc21` (configuration not stated), the Potency is reported as “inactive”. In the case of `O=C(Cn1cc(/C=N/NC(=O)c2cccc(C(F)(F)F)c2)c2ccccc21)Nc1ccc(F)cc1`, the Potency is reported as “inactive”. In the case of `CC(C)c1ccc(Cn2c(COc3ccccc3)nc3ccccc32)cc1`, the Potency is reported as “inactive”. With `COc1ccc(C(=O)NCC(c2ccco2)N2CCc3ccccc32)cc1OC` (configuration not stated) the Potency was “inactive”. In the case of `OCC(O)C(O)C(O)C(O)C=Nc1ccc(/C=C/c2ccnc3ccccc23)cc1` (configuration not stated), the Potency is reported as “inactive”. In the case of `CCN1CCN(c2cc(C)c3cc(NC(=O)c4cc(Cl)ccc4OC)ccc3n2)CC1`, the Potency is reported as 11.2 µM (active). With `FC(F)(F)c1cc(Nc2nc3ccccc3c3nncn23)ccc1Cl` the Potency was “inactive”. In the case of `CNC(=O)[C@]1(C(F)(F)F)C[C@H](CCc2ccccc2)CCCO1`, the Potency is reported as “inactive”. In the case of `Cc1ccc(OCC(=O)Nc2ccc(NC(=O)c3cccs3)cc2)c(C)c1`, the Potency is reported as 1.12 µM (active). In the case of `CCOC(=O)c1c(-c2ccc(C)cc2C)csc1NC(=O)CSc1nnnn1C`, the Potency is reported as “inactive”. With `CN(C)c1ccc(/C=C/c2sc3ccccc3[n+]2C)cc1` the Potency was “inactive”. For `NC1=CC(=O)C(=O)c2cccnc21`, the Potency was 6.31 µM (active). For `Cc1ccccc1C(=O)Nc1sc2c(c1C(=O)N1CCC(C)CC1)CCCC2`, the Potency was “inactive”. For `Cc1nnnn1/C(=C\c1ccccc1)C(=O)OCC(=O)N1CC2(C)CC1CC(C)(C)C2` (configuration not stated), the Potency was 7.94 µM (active). In the case of `CCOC(=O)c1c(C)[nH]c(CCC(=O)NCCCN2CCN(c3cc(C)ccc3C)CC2)c1C`, the Potency is reported as “inactive”. With `Cc1cc(N2CCN(c3cccc(C(F)(F)F)c3)CC2)n2nc(-c3ccccc3)nc2n1` the Potency was “inactive”. In the case of `CCc1ccc(NC(=O)CN2C(=O)C(c3ccccc3)=NC23CCCCCC3)cc1`, the Potency is reported as “inactive”. In the case of `CN(N=O)c1ccc(C=C2c3ccccc3-c3ccccc32)cc1`, the Potency is reported as “inactive”. In the case of `O=C(NCCCN1CCN(c2cccc(Cl)c2)CC1)c1nnc(Cc2ccc(F)cc2Cl)o1`, the Potency is reported as 11.2 µM (active). For `COc1ccccc1N1CCN(c2ccc(=O)n(CC(=O)NCc3ccc(OC(C)C)cc3)n2)CC1`, the Potency was “inactive”. For `O=C(CSc1nc2nccnc2c(=O)n1CCc1c[nH]c2ccccc12)Nc1ccccc1F`, the Potency was “inactive”. For `Cc1ccc(C)c2sc(NC(=O)c3ccc(S(=O)(=O)N4CCCC4)cc3)nc12`, the Potency was “inactive”. With `COc1ccc(-n2nnc(-c3nsc(NC(=O)c4ccc(C)c(C)c4)n3)c2C)cc1Cl` the Potency was “inactive”. In the case of `CCOc1ccccc1NC(=O)CN1CCCN(Cc2cccc(Cl)c2)S1(=O)=O`, the Potency is reported as “inactive”. For `COc1cccc2sc(N(CCCN(C)C)C(=O)CCS(=O)(=O)c3ccccc3)nc12`, the Potency was 3.55 µM (active). For `C=CCNC(=S)N1CCN(CCN=Cc2c(C)[nH]n(-c3ccc([N+](=O)[O-])cc3)c2=O)CC1`, the Potency was “inactive”. With `OC(c1ccc(F)cc1)c1ncc(-c2cccc(C(F)(F)F)c2)[nH]1` (configuration not stated) the Potency was “inactive”. In the case of `COC(=O)c1ccc(-c2noc(CN(Cc3ccccn3)CC3CCCO3)n2)cc1` (configuration not stated), the Potency is reported as “inactive”. For `COc1cccc(Cn2c(SCc3ccc(C(=O)N4CCC(C)CC4)cc3)nc3ccncc32)c1`, the Potency was “inactive”. For `O=C(NCc1ccc(Cl)cc1)c1ccc2c(c1)nnn2C1CCCC1`, the Potency was “inactive”. For `Oc1ccc(Cl)cc1C1C=C(c2ccc3c(c2)OCO3)NC(c2ccc(F)c(Br)c2)N1` (configuration not stated), the Potency was “inactive”. With `CCOC(=O)Nc1ccc2c(c1)N(C(=O)CCCl)c1ccccc1[S@]2=O` the Potency was 12.6 µM (active). With `CCc1nnc(NS(=O)(=O)c2ccc(NC(=S)NC(=O)/C=C/c3cccs3)cc2)s1` the Potency was “inactive”. In the case of `Brc1ccc2c(c1)NC(c1cccnc1)=NC(c1ccccc1)=N2`, the Potency is reported as “inactive”. With `CCOC(=O)Nc1ccc2c(c1)N(C(=O)CN1CCN3CCCC3C1)c1ccccc1CC2` (configuration not stated) the Potency was “inactive”. In the case of `CCN(CC)c1ccc(/C=C/c2c(C)cnc3ccc(C)cc23)cc1`, the Potency is reported as “inactive”. In the case of `Oc1c(C(c2ccc(F)cc2)N2CCN(Cc3ccccc3)CC2)sc2nc(-c3ccco3)nn12` (configuration not stated), the Potency is reported as “inactive”. For `COc1ccc(-c2nc3cnccn3c2NC(C)(C)CC(C)(C)C)cc1O`, the Potency was “inactive”. In the case of `Cc1ccc(C)c(Cn2c(CCCNC(=O)C3CCCCC3)nc3ccccc32)c1`, the Potency is reported as “inactive”. For `CC(C)C(=O)NC(NC(=S)NC1CCS(=O)(=O)C1)C(Cl)(Cl)Cl` (configuration not stated), the Potency was “inactive”. With `Cc1cccc(-c2nnc(SC(C)C(=O)Nc3ccccc3)n2C)c1` (configuration not stated) the Potency was “inactive”. In the case of `CCN(CC)S(=O)(=O)c1ccc(NC(=O)c2cccnc2Cl)c(NC(=O)c2cccnc2Cl)c1`, the Potency is reported as 12.6 µM (active). In the case of `Cc1nn(Cc2ccc(F)cc2)c(C)c1NC(=O)c1cc(CC(C)C)on1`, the Potency is reported as “inactive”. For `Brc1cccc[n+]1Cc1cccc(C[n+]2ccccc2Br)c1`, the Potency was “inactive”. With `COc1ccc(C)cc1NC(=O)CCS(=O)(=O)c1cccc2nonc12` the Potency was “inactive”. For `COc1ccc(-c2nc(=N)sn2-c2ccccc2)cc1`, the Potency was “inactive”. For `CCC(=O)N1CCc2cc(Br)cc(S(=O)(=O)CCC(=O)NCCc3ccc(OC)c(OC)c3)c21`, the Potency was “inactive”. In the case of `COc1cc(C(=O)N2CCC(c3ccncc3)CC2)cc(OC)c1OC`, the Potency is reported as “inactive”. In the case of `Cc1[nH]n(-c2ccc([N+](=O)[O-])cc2)c(=O)c1C=NCCN1CCN(C(=O)c2ccccc2F)CC1`, the Potency is reported as 2 µM (active). For `Cc1cc(NS(=O)(=O)c2ccc3oc(=O)c4ncn(C)c4c3c2)ccc1Br`, the Potency was 11.2 µM (active). In the case of `Cc1ccc(-c2cc(C(F)(F)F)c(C#N)c(SCC(=O)Nc3ccccc3)n2)cc1`, the Potency is reported as “inactive”. For `COc1cccc(Cn2c(CNS(=O)(=O)c3ccc(Cl)s3)nc3cccnc32)c1`, the Potency was “inactive”. In the case of `Cc1ccc(OCCn2c(CNc3ccccc3C)nc3ccccc32)cc1`, the Potency is reported as “inactive”. For `CC(=O)Nc1c(C)nn(-c2ccccc2)c1N1CCC(C(=O)Nc2cc(Cl)ccc2C)CC1`, the Potency was “inactive”. In the case of `CCc1cccc(NC(=O)c2cc(-c3ccccc3)n[nH]2)c1`, the Potency is reported as “inactive”. For `Cc1cc(C)cc(NS(=O)(=O)c2ccc(Oc3ncc(C(F)(F)F)cc3Cl)cc2)c1`, the Potency was 12.6 µM (active). In the case of `O=C(NCCc1ccccc1)c1cnc2sc(N3CCCC3)nn2c1=O`, the Potency is reported as “inactive”. For `CCCn1nc(C(=O)NNC(=O)CCOc2ccccc2OCC)c2ccccc2c1=O`, the Potency was “inactive”. In the case of `CC1=C(C(=O)OCC2CCCCC2)C(c2c(F)cccc2Cl)CC(=O)N1` (configuration not stated), the Potency is reported as “inactive”. With `Cc1nc(SCC(=O)Nc2ccc(C(=O)O)cc2)n[nH]1` the Potency was “inactive”. In the case of `COc1ccc(Cn2c(C(=O)O)c(CNCCc3cccs3)c3ccc(OC)cc32)cc1`, the Potency is reported as “inactive”.
